Source: PubChem BioAssay (NCI)
This is part of a sample that, as a whole, favours compounds with a hit. Of some 83,000 tested, about 20% had one in any assay.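 Activity criterion: percent growth below 10, measured after cells in 96-well plates were exposed to a single compound concentration for 48 hours.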 Unmarked numbers belong to inactive results. Calls of active or inactive are those of the source.

What follows are compounds tested on HL-60(TB) leukemia (assay: NCI-60 one-dose screen, 48 h (100 = growth as untreated, 0 = no growth, -100 = all killed)). Details: 10 µM unless noted.
NC(=O)CNc1ccc([As]=[As]c2ccc(NCC(N)=O)cc2)cc1 (configuration not stated) showed a growth of 19.8%.
For C/C(=C\c1ccn(-c2ccc(N)cc2)n1)[C@@H]1C[C@@H]2O[C@]2(C)CCC[C@H](C)[C@H](O)[C@@H](C)C(=O)C(C)(C)[C@@H](O)CC(=O)O1, the growth was 5.9% (active).
In the case of CC1(C)N=C(N)N=C(N)N1c1ccc(OCCCNC(=O)Nc2ccc(S(=O)(=O)F)cc2)c(Cl)c1, the growth is reported as 31.8%.
c1ccc(COc2ccc3[nH]cc(CCN(Cc4ccccc4)Cc4ccccc4)c3c2)cc1 showed a growth of 91.8%.
Work on O=[As](O)(O)c1ccccc1[As](=O)(O)O yielded a growth of 113%.
C1CCC([PH+](C2CCCCC2)C2CCCCC2[PH+](C2CCCCC2)C2CCCCC2)CC1.[Au].[CH-]1CCCCC1CC1CCCC[N-]1 (configuration not stated) was tested, and the growth was -32.3% (active).
CCCC(=O)O[C@@H]1C[C@H]2C[C@@H](O[C@@H]3O[C@@H](C)[C@@H](O)[C@@H](O)[C@H]3OC)C[C@@H](C[C@@H](C)/C=C/C=C\C[C@@H]3O[C@@H](C[C@@H]3C)[C@@H](O)C[C@H]3C[C@@]1(O)C(=O)O3)O2 gave a growth of 29.9%.
With CC[S][Hg][Cl] the growth was 113%.
Work on COc1cccc2c1c(C(=O)c1ccco1)cn2Cc1ccc(F)cc1 yielded a growth of 162%.
Work on CC(=O)c1ccc(C(=O)NCC2CCC3(CC2)OOC2(CCCCC2)OO3)cc1 yielded a growth of 19.6%.
Compound O=C(N/N=C/c1ccc(N(CCCl)CCCl)cc1)c1cccc2ccccc12 has a growth of 29.5%.
In the case of O=C(CCCCCNC1=CC(=O)c2ccccc2C1=O)NCCC[Te]c1ccccc1, the growth is reported as 28.1%.
For N#CC1(c2ccccc2)CCN(Cc2ccccc2)CC1, the growth was 102%.
With O=P1(NCCCl)OCCCN1CCCl (configuration not stated) the growth was 100%.
With O=C(CC1(O)C(=O)Nc2ccc(Br)cc21)c1ccc(C(=O)NCC2CCC3(CC2)OOC2(CCCCC2)OO3)cc1 (configuration not stated) the growth was -39.2% (active).
Cc1ccc(Nc2nc3c(s2)C2=CC[C@@H]4[C@H](CC[C@]5(C)C(=O)CC[C@@H]45)[C@@]2(C)CC3)cc1 showed a growth of 34%.
In the case of C=C1C[C@](OC)([C@H](O)C(=O)N[C@@H](OC)[C@@H]2C[C@@H](O)C(C)(C)[C@@H](C[C@@H](COC)OC)O2)O[C@H](C)[C@@H]1C, the growth is reported as -52% (active).
In the case of O=C1C2C(C(=O)[N]1[Hg][c]1cccs1)C1(Cl)C(Cl)=C(Cl)C2(Cl)C1(Cl)Cl (configuration not stated), the growth is reported as -12.1% (active).
In the case of COc1ccc(/C=C\c2cc(OC)c(OC)c(OC)c2)cc1NC(=O)/C=C/c1ccc(OC)c(OC)c1, the growth is reported as -24.9% (active).
With O=C(O)c1c(Cl)n(Cc2ccc(O)cc2)c2ccc(O)cc12 the growth was 101%.
For CC(=O)OCc1cc[c]([Hg][Cl])o1, the growth was -25.1% (active).
COC(=O)[C@@H](C)C[C@H](Cc1ccccc1)NC(=O)c1csc([C@@H](C[C@H](C(C)C)N(C)C(=O)[C@@H](NC(=O)CN(C)C)C2CC2)OC(C)=O)n1 was tested, and the growth was -27% (active).
Compound CC(=O)Nc1nc2c(s1)CC[C@@]1(C)C2=CC[C@H]2[C@@H]3CC[C@H](O)[C@@]3(C)CC[C@@H]21 has a growth of 29.3%.
COc1ccc(/C(C)=C(\c2ccc(OCCN3CCOCC3)cc2)c2ccc(OC(=O)Cc3ccccc3)cc2)cc1 was tested, and the growth was 118%.
In the case of O=C(O)C(O)C(O)C1[O][Sb]([c]2ccc([N+](=O)[O-])cc2)[O]C1CO (configuration not stated), the growth is reported as 92.8%.
Fc1c[c-]c(-c2ccccn2)c(F)c1.[CH3-].[Pt+2].c1ccc([PH+](c2ccccc2)c2ccccn2)cc1 was tested, and the growth was -6.41% (active).
CCCCCCCCOC(=O)CCN1CC1 was tested, and the growth was 149%.
With O=C1N[C@@H]2[C@@H](O)[C@@H](O)[C@H](O)C[C@H]2c2cc3c(c(O)c21)OCO3 the growth was -37.8% (active).
For O=P(Oc1ccc(Cl)cc1)(N1CC1)N1CC1, the growth was 96%.
Compound O=C1CC2(CC3(Cl)C(Cl)=C(Cl)C2(Cl)C3(Cl)Cl)C(=O)O1 (configuration not stated) has a growth of 97.1%.
In the case of COc1ccc(/C=C/c2cc(OC)c(OC)c(OC)c2)cc1NC(=O)/C=C/c1ccc(F)cc1, the growth is reported as -20% (active).
For Nc1cc2nc3ccccc3nc2cc1N, the growth was 87.5%.
For CN[C@@]1(c2ccccc2Cl)CCCC[C@@H]1NCC1CCCO1 (some centres not stated), the growth was 99.9%.
COc1cc2c(cc1OCCCn1c(-c3ccccn3)nc3ccccc31)N=C[C@@H]1CCCN1C2=O was tested, and the growth was -21.7% (active).
In the case of O=C(CC1(O)C(=O)Nc2ccc(Cl)cc21)c1ccc(C(=O)NCC2CCC3(CC2)OOC2(CCCCC2)OO3)cc1 (configuration not stated), the growth is reported as -62% (active).
For CNC12C3C4C1C1C2C3C41C(=O)N[C@H](C(=O)N(C)[C@H](C[C@@H](OC(C)=O)c1nc(C(=O)N[C@@H](Cc2ccccc2)C[C@H](C)C(=O)OC)cs1)C(C)C)C1CC1 (some centres not stated), the growth was -34.9% (active).
In the case of c1cc2c(c3c1CCNC3)OCO2, the growth is reported as 101%.
